KinaseGlo FLuc: Counterscreen for Luciferase (Kinase-Glo TM) Inhibition; Kinase-Glo luciferase, ATP luminescence, 8 min; Potency, µM (highest dose often 38.3 µM), for the others: at the highest dose activity change, negative = inhibition, usual class: inhibitors; 0.28% of 200,000 active; AID 1379, 2008; also: nearly all actives have a fitted effect of over 60% in size
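Kinase-Glo luciferase light output from ATP and luciferin was measured with 10 uM ATP, within the enzyme's linear range. Buffer: 50 mM imidazole pH 7.2, 50 mM KCl, 7 mM MgCl2, 0.01% Tween 20, 0.05% BSA; luminescence read after 8 min at ambient temperature.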
VP16 counter: VP16 counterscreen qHTS for inhibitors of ROR gamma transcriptional activity | Drosophila S2 Gal4-VP16 UAS-luciferase, luminescence, 20 h | Potency, µM (series often up to 53.6 µM), for inactives: at the top dose activity, negative = inhibition, hits mostly inhibitors | 3.5% of 310,000 active | AID 2546, 2010;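 also: Gal4-VP16 expression switched on by copper sulfate through the metallothionein promoter; nearly all actives have a fitted effect of over 50% in size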
RORg inh: qHTS for inhibitors of ROR gamma transcriptional activity. Drosophila S2 Gal4-RORgamma UAS-luciferase reporter, 20 h. Potency, µM (series often up to 53.6 µM), without a hit: at the highest dose activity change, negative = inhibition, usual class: inhibitors. 5.4% of 310,000 active. AID 2551, 2010; also: nearly all actives have a fitted effect of over 60% in size
Target sequence (P51450 whole entry, looked up, the tested form may be a part): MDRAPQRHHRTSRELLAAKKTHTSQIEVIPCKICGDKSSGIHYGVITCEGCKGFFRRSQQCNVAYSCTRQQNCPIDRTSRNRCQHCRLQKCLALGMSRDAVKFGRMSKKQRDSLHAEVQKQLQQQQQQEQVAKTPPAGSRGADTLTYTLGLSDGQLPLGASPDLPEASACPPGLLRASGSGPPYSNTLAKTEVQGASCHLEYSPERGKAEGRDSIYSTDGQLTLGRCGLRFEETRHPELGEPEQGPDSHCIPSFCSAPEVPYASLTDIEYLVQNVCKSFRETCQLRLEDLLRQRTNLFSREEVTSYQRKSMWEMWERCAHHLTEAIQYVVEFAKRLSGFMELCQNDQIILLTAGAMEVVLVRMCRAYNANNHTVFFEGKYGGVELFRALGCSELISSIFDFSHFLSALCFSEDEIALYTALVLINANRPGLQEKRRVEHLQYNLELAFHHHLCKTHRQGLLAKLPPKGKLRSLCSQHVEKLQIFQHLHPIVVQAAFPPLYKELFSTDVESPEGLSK
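Stable Schneider cell line, Gal4 DNA-binding domain fused to ROR gamma, UAS-luciferase. Cmpd 1 hr RT → CuSO4 700 uM final → 20 hr RT → luciferase reagent 10 min → luminescence.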
* = called active by the depositor; ? = inconclusive; . = not tested or not shown; [ ] = remark or other dose. Hits are enriched below; roughly 6.4% of the tested compounds scored in any of these assays. Calls follow the shape of the dose curve; as a rule, active = well fitted curve in the direction sought with a large enough effect; inconclusive = small, poorly fitted or top-dose-only effect, or another doubt; inactive = no such curve, though single readings can be large; an effect the other way counts as inactive or inconclusive. % is scaled to controls: 0 for no effect and ±100 for the full control effect; potency is read from the fitted curve at half-maximal effect.

SMILES | KinaseGlo FLuc | VP16 counter | RORg inh
COc1ccc(OC)c(/C=N/N(CCC#N)C2=NS(=O)(=O)c3ccccc32)c1 | . | 6% | -9%
O=C(O)c1ccc(/C=C/c2nc3sc4c(c3c(=O)[nH]2)CCC4)cc1 | -2% | -6% | 2%
COc1ccc(C)cc1NC(=S)N1CCN(c2ccccn2)CC1 | -2% | ? | ?
CC(=O)N=c1sc2nc3ccccc3nc2n1N(C(C)=O)C(C)=O | 1% | ? | 10µM*
COCCn1c(-c2ccc(OC)cc2)nc2ccccc21 | 12% | 14% | -21%
COC(=O)[C@@]1(Cc2ccc(OC)cc2)[C@H]2c3cc(C(=O)N(C)C)n(CCc4ccc(OC)c(Br)c4)c3C[C@H]2CN1C(=O)c1ccccc1 | 3% | 0% | ?
O=C(COc1ccccc1)N1CCN(S(=O)(=O)c2cccc([N+](=O)[O-])c2)CC1 | . | 22% | 27%
Cc1onc(-c2c(Cl)cccc2Cl)c1CO/N=C(\C#N)c1c(Cl)cccc1Cl | . | -3% | 15%
CC(C)CO/N=C1/C[C@@H](O)[C@@H](O)[C@@H]2[C@H]3C(=O)N(c4ccc(F)cc4F)C(=O)[C@@H]3CC[C@@H]12 | . | -3%[10 µM] | 3%[10 µM]
CCCCn1c(O)c(/C=C/C=C/C=Nc2ccccc2)sc1=S | 8.9µM* | ? | 13%
C=CCn1c(-c2cc(-c3ccccc3)sc2N)n[nH]c1=S | . | 10µM* | 2.2µM*
CCOC(=O)N1CCN(C(=S)Nc2cc(S(=O)(=O)N3CCOCC3)ccc2Cl)CC1 | 1% | -7% | 1%
O=Cc1cc(N=Nc2ccccc2Cl)ccc1O | -1% | 6% | 11µM*
O=C(CNC(=O)c1cncc(Br)c1)Nc1ccc(F)c(F)c1F | . | 1% | -5%
CCOC(=O)c1sc(NC(=O)CSc2nnc(Cc3ccccc3)o2)c(C(=O)OCC)c1C | -3% | -16% | ?
CCOC(=O)C1CCN(S(=O)(=O)c2ccc3c(c2)CCN3C(=O)C2CCC2)CC1 | . | -3% | -2%
CCOc1ccc(C(=O)Nc2c(C(=O)N3CCC(N4CCCCC4)CC3)oc3ccccc23)cc1 | . | -2% | 8%
CCC(c1n[nH]c(=S)n1-c1ccccc1)N(C)C (stereo not given) | 0% | 17% | -28%
CCCN1CNC(=S)N(c2cccc(C)c2C)C1 | 0% | ? | 10µM*
COc1cc(OC)cc(C(=O)NC2=NCCS2)c1 | -6% | 3% | -7%
Cc1cs/c(=N/C(=S)Nc2ccccc2)n1C | -10% | 10µM* | 1.6µM*
COc1ccc(C(=O)N/N=C/c2ccc(OC)c(OS(=O)(=O)c3ccccc3)c2)cc1 | -1% | 2% | 17%
O=C(O)c1cccc(C(=O)O)c1S(=O)Cc1ccccc1 (stereo not given) | -4%[7.66 µM] | . | .
O=C(/C=C/NNC(=O)c1ccccc1)c1ccc(Br)cc1 | 1% | 3% | ?
c1ccc(-c2cc(-c3nc4ccccc4[nH]3)c3ccccc3n2)cc1 | -1% | -2% | -16%
SMILES | KinaseGlo FLuc | VP16 counter | RORg inh
N=C1N=C(N)c2cc3ccccc3cc21 | . | -6% | -2%
CCc1ccc(OCCNC(=O)c2ccco2)cc1 | . | 0% | 29%
NC(=O)/N=N/C(N)=O | . | -2% | ?
O=C(CCNC(=O)C1CCN(S(=O)(=O)c2ccc(F)cc2)CC1)NCCc1ccc(Cl)cc1 | . | -6% | 32%
O=C(OCc1nc2scc(-c3ccccc3)c2c(=O)[nH]1)c1cc(Cl)ccc1[N+](=O)[O-] | -3% | ? | 11µM*
O=C(c1ccccc1)c1cc(-c2ccccc2)on1 | 11µM* | 11µM* | ?
COC(=O)/C=C1\NC(=O)C(C)S1 (stereo not given) | -2% | 12% | 0%
Oc1ccc(/C=N/NC(=S)NCCN2CCOCC2)c(O)c1 | 0% | -10% | 13µM*
Cc1nc(C)c(C(=O)Nc2ncc([N+](=O)[O-])s2)o1 | ? | ? | 7.9µM*
CCn1c(CCNC(=O)c2ccc(Cl)cc2Cl)n[nH]c1=S | -3% | -4% | ?
CCCC(=O)NC(C)c1nc2ccccc2n1C (stereo not given) | -1% | 4% | 4%
CC(/C=C/C=C/c1ccccc1)=N/NC(=O)C(O)c1ccccc1 (stereo not given) | . | -10% | -41%
CCOC(=O)c1c(C)c(C(=O)Nc2ccc3c(c2)OCO3)c(C)n1C | -3% | 3% | ?
C=CCNC(=S)N/N=C/c1ccc(-c2ccc(OC)cc2)o1 | -24% | 1.8µM* | 0.56µM*
O=C(COc1ccccc1)Nc1nnc(COc2ccccc2)s1 | . | 3% | 0%
COc1ccc(NC(=S)N2CCN(C(=O)c3ccco3)CC2)cc1OC | . | -10% | -23%
O=C(NC1CCN(Cc2ccc(Cl)c(Cl)c2)CC1)c1ccccc1 | . | 9% | 44%
Cc1cccc(Cn2c(NCC(C)O)nc3c2c(=O)n(C)c(=O)n3C)c1 (stereo not given) | -1% | ? | -32%
CCOc1ccc(Br)cc1C(=O)N/N=C/c1ccccn1 | . | 2% | 11µM*
COc1ccc(C(=O)N/C(=C\c2ccco2)C(=O)NCc2ccco2)cc1 | . | -2% | -7%
O=C(Nc1nc(-c2ccccc2Cl)cs1)c1cccnc1 | 18% | 5% | 18%
CCC(C)c1ccc(S(=O)(=O)N2CCN(S(=O)(=O)c3ccc(NC(C)=O)cc3)CC2)cc1 (stereo not given) | . | 7% | 10%
C[C@@H]1C(=O)O[C@@H]1[C@@H](C)CO[Si](c1ccccc1)(c1ccccc1)C(C)(C)C | . | -11% | -23%
Cc1ccc2[nH]c(-c3ccc(F)cc3F)cc(=O)c2c1 | -3%[39.9 µM] | ? | -27%[96.6 µM]
CCOc1ccc(C(=O)Nc2cccc3cccnc23)cc1 | . | 13% | -22%
SMILES | KinaseGlo FLuc | VP16 counter | RORg inh
O=C(N/N=C1/CC(c2ccccc2)Oc2ccccc21)C1CC1 (stereo not given) | -1% | -15% | 11µM*
N#CCC(=O)N/N=C/c1ccccc1Cl | 0% | 9% | -4%
CCOC(=O)/C(Sc1nc(-c2ccccc2)cc(-c2ccccc2)c1C#N)=C(\C)O | . | -7% | ?
O=C(NC(=S)NC1C2CC3CC(C2)CC1C3)C12CC3CC(CC(C3)C1)C2 (stereo not given) | 2% | 2.8µM* | 1µM*
COc1cc(Cl)cc(/C=C/c2ccc3cccc(O)c3n2)c1OC | . | -10% | 5µM*
CC1CCN(S(=O)(=O)c2ccc(C(=O)Nc3nnc(-c4ccccn4)o3)cc2)CC1 | 3% | -14% | -1%
O=C(CCCN1C(=O)c2ccccc2C1=O)Nc1ccc2c(c1)OCCO2 | -1% | 7% | 15%
Cc1cc(C)n(-c2nc(Nc3ccccc3C(F)(F)F)nc(-n3nc(C)cc3C)n2)n1 | -3% | 7.1µM* | 7.1µM*
Cc1ccc2c(c1)N(CCC(=O)NC1CCCCC1)C(=O)CO2 | . | ? | 21%
Cc1ncc(CN2CCCC(C(=O)Nc3ccc(-n4ccnc4C)cc3)C2)cn1 (stereo not given) | . | -8% | -35%
CC(C)(C)c1ccc(-c2n[nH]c(=S)n2-c2ccccc2)cc1 | . | 2.8µM* | 3.2µM*
S=c1[nH]nc(CSc2nc3ccccc3s2)n1C1CCCCC1 | -5% | 1.3µM* | 0.2µM*
COC(=O)c1ccc(/C=N\NC(=O)c2c(C)nc3ccc(Cl)cn23)cc1 | . | -17% | -2%
Cc1oc(-c2cccc(C(F)(F)F)c2)nc1CN1CCC[C@H]1CO | -1% | 0% | 11%
